The values that follow come from PubChem BioAssay.

Results filed as inconclusive are left out. The source made the active and inactive calls.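 How the source made its calls, unless noted: active means differentiation response of at least 50%, scaled between solvent and reference control, from cells with both markers; inactive means the rest.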

The inhibition is the drop in the measured response relative to a control, in per cent.

The nature of experiment [1]: rapamycin-like changes in RPL19A-GFP expression – cell-based, S. cerevisiae, multiplex flow cytometry, primary screen (AID 1862; in the data active means percent of DMSO control GFP below about 86%;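 further: lower values mimic rapamycin by blocking the RPL19A rise seen in DMSO cells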). The note with it: S. cerevisiae RPL19A-GFP strain, flow cytometry fluorescence, 3 h; at 10 µM; stronger effect = lower value.
Experiment [2] can be described thus: TOR pathway GLN3 branch reporter MEP2-GFP changes – S. cerevisiae, multiplex flow cytometry, primary screen (AID 1867;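 active means GFP response, as percent of the DMSO control, above the screen-wide mean plus 3 SD, about 139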;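 further: median GFP channel fluorescence of barcode-gated MEP2-GFP cells measured by flow cytometry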). The note with it: S. cerevisiae MEP2-GFP strain, 3 h, at 10 µM, stronger effect = higher value, 100% means same as DMSO wells.
Experiment [3] is described as follows: TOR pathway RTG branch CIT2 reporter changes – S. cerevisiae, GFP fusion, multiplex flow cytometry, primary screen (AID 1870;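 active means percent response above a set limit, the screen-wide mean plus 3 SD, cut at about 130% in these data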;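 further: barcoded CIT2-GFP strain pooled with four other GFP strains with rapamycin as positive control; median GFP fluorescence per well over plate mean of DMSO wells so 100% = DMSO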). Conditions: S. cerevisiae CIT2-GFP expression, 3 h, at 10 µM, stronger effect = higher value.
Experiment [4] can be described thus: TOR pathway LAP4-GFP level changes – S. cerevisiae, multiplex flow cytometry, primary screen (AID 1873;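 active means GFP signal, as percent of the solvent control, above the screen mean plus 3 SD, about 149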). Conditions: S. cerevisiae LAP4-GFP expression, 3 h, at 10 µM, stronger effect = higher value. (A flow cytometer gives signals particle by particle.)
Experiment [5] is described as follows: yeast AGP1-GFP level changes, GLN3 branch – cell-based, multiplex flow cytometry, S. cerevisiae, primary screen (AID 1887;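 active means GFP signal above the screen-wide mean plus 3 SD, that is over about 124.5% of the solvent control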;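 further: AGP1-GFP fusion strain of S. cerevisiae within a five-strain barcoded multiplex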). The note with it: 3 h, at 10 µM, stronger effect = higher value.
Experiment [6] in a line: reduced mouse 2C T cell binding to pMHC/ICAM-1 vesicles – MLPCN validation set, flow cytometry, LFA-1/ICAM-1 modulator project, pilot screen (AID 2523;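 active means response below a set limit, under 55% cells CD8-positive and vesicle-bound, and CD8 cells' 90th-percentile brightness under 279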;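 on vesicle binding response: mean PE anti-B7-1 fluorescence of CD8+ cells relative to row control; 100% = QL9-loaded vesicles with DMSO vehicle in the same plate row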). The note with it: 2C mouse CD8+ T cells, at 7 µM, stronger effect = lower value; double positive events: measured here: CD8+/vesicle+ event percentage.
The target in experiment [7] is Integrin beta-1 (Homo sapiens) + Integrin alpha-4 (Homo sapiens) (UniProt P13612+P05556). As to the kind of experiment: alpha4beta1 integrin LIBS antibody binding reduction – U937 cells, HUTS-21 mAb, flow cytometry, validation set, VLA-4 allosteric modulator project, pilot screen (AID 2674;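 active means inhibition above 50%, about 3 SD of the validation set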;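 further: antibody binding induced by the VLA-4 ligand LDV present at three times its Kd; 0% = LDV ligand with antibody and no compound and 100% = antibody without LDV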). Conditions: HUTS-21 LIBS mAb binding, at 6.7 µM, stronger effect = higher value, binding induced by LDV ligand.
Chain of Integrin beta-1 (Homo sapiens) + Integrin alpha-4 (Homo sapiens) (P05556 whole entry, looked up): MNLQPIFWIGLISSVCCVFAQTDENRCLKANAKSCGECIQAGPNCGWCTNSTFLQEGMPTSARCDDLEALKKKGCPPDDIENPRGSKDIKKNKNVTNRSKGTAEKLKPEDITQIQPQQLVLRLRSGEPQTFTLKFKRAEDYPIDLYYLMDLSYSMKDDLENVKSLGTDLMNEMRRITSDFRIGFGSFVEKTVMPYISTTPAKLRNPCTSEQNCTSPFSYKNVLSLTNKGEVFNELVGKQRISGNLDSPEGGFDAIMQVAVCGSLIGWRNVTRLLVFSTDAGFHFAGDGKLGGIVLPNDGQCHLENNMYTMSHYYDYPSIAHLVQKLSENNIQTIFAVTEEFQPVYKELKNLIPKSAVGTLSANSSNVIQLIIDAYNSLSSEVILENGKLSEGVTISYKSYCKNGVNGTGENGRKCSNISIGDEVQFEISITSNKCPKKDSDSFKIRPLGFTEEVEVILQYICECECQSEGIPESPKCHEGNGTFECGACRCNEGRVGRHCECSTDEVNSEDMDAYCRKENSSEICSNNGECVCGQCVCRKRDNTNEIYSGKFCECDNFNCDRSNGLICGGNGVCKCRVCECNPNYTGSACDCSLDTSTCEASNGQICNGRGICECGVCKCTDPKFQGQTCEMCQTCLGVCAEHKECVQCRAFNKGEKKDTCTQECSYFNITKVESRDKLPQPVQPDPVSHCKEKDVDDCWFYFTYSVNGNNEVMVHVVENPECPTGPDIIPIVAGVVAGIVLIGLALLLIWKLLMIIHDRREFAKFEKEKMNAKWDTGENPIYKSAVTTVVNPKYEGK
Chain of Integrin beta-1 (Homo sapiens) + Integrin alpha-4 (Homo sapiens) (P13612 whole entry, looked up): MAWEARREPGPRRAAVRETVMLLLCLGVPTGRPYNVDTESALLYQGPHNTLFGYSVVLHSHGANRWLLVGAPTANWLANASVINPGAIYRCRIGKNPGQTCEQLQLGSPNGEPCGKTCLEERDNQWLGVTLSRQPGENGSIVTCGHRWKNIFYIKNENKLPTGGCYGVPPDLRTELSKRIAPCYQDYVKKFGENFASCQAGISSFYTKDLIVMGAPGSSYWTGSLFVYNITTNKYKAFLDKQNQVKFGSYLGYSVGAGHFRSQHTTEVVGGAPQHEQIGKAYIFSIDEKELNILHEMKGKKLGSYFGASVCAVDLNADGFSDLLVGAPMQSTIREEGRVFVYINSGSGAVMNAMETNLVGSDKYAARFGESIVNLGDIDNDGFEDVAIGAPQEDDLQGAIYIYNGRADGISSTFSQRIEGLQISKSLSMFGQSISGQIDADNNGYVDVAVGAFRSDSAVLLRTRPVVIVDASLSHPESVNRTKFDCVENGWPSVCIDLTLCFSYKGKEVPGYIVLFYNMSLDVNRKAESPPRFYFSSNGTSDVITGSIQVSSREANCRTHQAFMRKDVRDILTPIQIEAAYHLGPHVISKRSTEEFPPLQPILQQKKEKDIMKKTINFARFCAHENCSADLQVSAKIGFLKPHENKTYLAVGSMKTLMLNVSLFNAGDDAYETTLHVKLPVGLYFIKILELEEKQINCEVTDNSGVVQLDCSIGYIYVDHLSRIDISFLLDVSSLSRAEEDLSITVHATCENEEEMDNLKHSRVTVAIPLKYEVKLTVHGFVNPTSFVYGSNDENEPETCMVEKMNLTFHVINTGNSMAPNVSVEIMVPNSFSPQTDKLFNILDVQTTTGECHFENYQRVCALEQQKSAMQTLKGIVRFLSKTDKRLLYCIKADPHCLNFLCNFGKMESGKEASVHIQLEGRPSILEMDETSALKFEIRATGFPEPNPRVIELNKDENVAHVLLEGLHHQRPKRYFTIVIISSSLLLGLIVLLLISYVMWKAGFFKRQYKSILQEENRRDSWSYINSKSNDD

Experiment [8] is described as follows: calorie-restriction mimetic ROS inhibitors, yeast – validation compound set, pilot screen (AID 2706;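 active means superoxide response below 65% of plate, a cut near 3 SD across the whole screen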;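 further: yeast exposed to compound for one week at 30 degrees C before staining; 100% = mean of all compound wells on the same plate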). The note with it: S. cerevisiae aging, superoxide DHE fluorescence; at 10 µM; stronger effect = lower value.
Experiment [9] has as its target Beta-adrenergic receptor kinase 1 (Homo sapiens) (UniProt P25098). As to the kind of experiment: GRK2 binders displacing RNA aptamer, biochemical, validation, human GRK2, bead flow cytometry (AID 488806;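 active means aptamer binding inhibition above 30%, about 3 SD of noise from non-fluorescent compounds; inactive means inhibition at or below 30%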). The note with it: bead-bound GRK2, FAM-aptamer displacement, at 10 µM, stronger effect = higher value.
For experiment [10], the target named is Beta-2 adrenergic receptor (Homo sapiens) (UniProt P07550). As to the kind of experiment: agonist-induced loss of surface beta2AR – cell-based, FAP fluorogen, flow cytometry, validation set, pilot screen (AID 504459;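 active means percent response above 42, roughly 3 SD of non-fluorescent test compounds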;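 further: agonist-driven loss of surface beta2AR via internalization measured by FAP dye flow cytometry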). Conditions: Am2.2-beta2AR cells, at 10 µM, stronger effect = higher value.
Chain of Beta-2 adrenergic receptor (Homo sapiens) (P07550 whole entry, looked up): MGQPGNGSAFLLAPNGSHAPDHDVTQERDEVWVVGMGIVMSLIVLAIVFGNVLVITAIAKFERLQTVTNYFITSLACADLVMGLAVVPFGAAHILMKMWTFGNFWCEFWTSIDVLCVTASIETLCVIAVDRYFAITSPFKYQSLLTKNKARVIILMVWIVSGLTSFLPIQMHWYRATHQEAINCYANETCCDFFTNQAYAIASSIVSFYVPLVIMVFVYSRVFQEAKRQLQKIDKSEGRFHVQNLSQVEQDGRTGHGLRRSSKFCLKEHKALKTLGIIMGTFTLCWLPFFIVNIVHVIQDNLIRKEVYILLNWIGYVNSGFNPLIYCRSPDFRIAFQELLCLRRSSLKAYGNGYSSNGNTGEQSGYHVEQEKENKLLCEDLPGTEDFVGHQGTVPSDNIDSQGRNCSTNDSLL
Experiment [11] deals with AP-2 complex subunit beta (Homo sapiens) (UniProt P63010). As to the kind of experiment: beta-arrestin/AP2 interaction blockers – biochemical, validation set, GST-AP2 beads, flow cytometry, pilot screen (AID 504541;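 active means inhibition above 54%, about 3 SD of non-fluorescent compounds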;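 further: AP2 carries R879A mutation and is captured from E. coli lysate; bead-bound FITC arrestin peptide fluorescence measuring arrestin peptide binding to AP2; 0% = DMSO wells and 100% = excess unlabeled arrestin peptide control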). The note with it: FITC arrestin peptide, at 10 µM, stronger effect = higher value, AP2 beta2 appendage fragment, R879A mutant.
Chain of AP-2 complex subunit beta (Homo sapiens) (P63010 whole entry, looked up, the tested form may be a part, one chain of several): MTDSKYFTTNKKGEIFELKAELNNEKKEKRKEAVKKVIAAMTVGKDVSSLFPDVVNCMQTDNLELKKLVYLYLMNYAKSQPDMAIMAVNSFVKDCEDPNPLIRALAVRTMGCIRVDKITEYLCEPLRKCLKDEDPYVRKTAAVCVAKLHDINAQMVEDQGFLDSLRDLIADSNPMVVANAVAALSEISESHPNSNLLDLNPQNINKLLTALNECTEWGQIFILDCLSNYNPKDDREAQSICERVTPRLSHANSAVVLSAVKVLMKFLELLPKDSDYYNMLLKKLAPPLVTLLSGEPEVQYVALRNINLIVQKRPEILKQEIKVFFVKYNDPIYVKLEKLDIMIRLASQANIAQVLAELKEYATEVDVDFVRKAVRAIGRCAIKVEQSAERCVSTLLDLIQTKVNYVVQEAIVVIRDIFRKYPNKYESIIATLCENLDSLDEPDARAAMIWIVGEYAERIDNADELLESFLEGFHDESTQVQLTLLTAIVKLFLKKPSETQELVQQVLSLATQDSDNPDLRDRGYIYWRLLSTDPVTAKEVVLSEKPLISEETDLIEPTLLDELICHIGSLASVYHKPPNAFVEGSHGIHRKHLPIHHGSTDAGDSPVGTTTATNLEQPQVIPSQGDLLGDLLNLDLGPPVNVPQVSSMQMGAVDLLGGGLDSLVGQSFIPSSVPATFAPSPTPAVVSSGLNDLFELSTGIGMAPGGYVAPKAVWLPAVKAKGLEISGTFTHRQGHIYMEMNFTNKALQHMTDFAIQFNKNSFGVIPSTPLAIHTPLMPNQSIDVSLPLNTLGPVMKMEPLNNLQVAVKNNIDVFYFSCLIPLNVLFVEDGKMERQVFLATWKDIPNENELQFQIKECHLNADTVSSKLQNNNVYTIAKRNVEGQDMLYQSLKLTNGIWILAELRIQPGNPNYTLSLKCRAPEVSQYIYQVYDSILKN
Experiment [12] can be described thus: cytosolic pH regulators acting via V-ATPase – S. cerevisiae, pHLuorin, HTS validation (AID 504600; in the data active means response above about 15%;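 further: plate controls were DMSO for no effect and reference compound for full effect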). The note with it: V-ATPase proton transport, at 10 µM, stronger effect = higher value.
Experiment [13] has as its system anti-desmoglein-3 scFv antibody binding to human DSG3. As to the kind of experiment: blockers of pathogenic pemphigus antibody–desmoglein-3 binding – biochemical, validation compound set, bead-based, flow cytometry, pilot screen (AID 588368;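 active means binding below the plate cutoff, the plate median minus 3 SD, with a reading above zero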;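 further: signal is the median channel fluorescence of bead-bound GFP antibody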). The note with it: Protein G beads, DSG3-Fc, scFv-GFP binding, at 10 µM, stronger effect = lower value.
Experiment [14] can be described thus: Nile Red efflux blockade in pump-expressing yeast – validation compound set, multiplex, phenotypic, pilot screen (AID 588506;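 active means efflux inhibition above 0.42, the validation set average plus 4 SD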;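 further: Nile Red retained in cells so higher fluorescence means more efflux inhibition; 0 = negative control wells and 1 = enniatin B 25 µM full block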). The note with it: S. cerevisiae pump-expressing triplex, Nile Red efflux flow cytometry; at 10 µM; stronger effect = higher value; the pumps come from Candida albicans.
The target in experiment [15] is ATP-binding cassette sub-family B member 6 (Homo sapiens) (UniProt Q9NP58). As to the kind of experiment: blockers of ABCB6-driven porphyrin uptake – K562-ABCB6 cells, flow cytometry, validation set, pilot screen (AID 588550;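 active means inhibition above the screen-wide mean plus 3 SD, about 51%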;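 further: 0% = DMSO wells and 100% = benzethonium chloride 70 µM positive control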). The note with it: K562-ABCB6 porphyrin accumulation, 1 h, at 10 µM, stronger effect = higher value.
Chain of ATP-binding cassette sub-family B member 6 (Homo sapiens) (Q9NP58 whole entry, looked up): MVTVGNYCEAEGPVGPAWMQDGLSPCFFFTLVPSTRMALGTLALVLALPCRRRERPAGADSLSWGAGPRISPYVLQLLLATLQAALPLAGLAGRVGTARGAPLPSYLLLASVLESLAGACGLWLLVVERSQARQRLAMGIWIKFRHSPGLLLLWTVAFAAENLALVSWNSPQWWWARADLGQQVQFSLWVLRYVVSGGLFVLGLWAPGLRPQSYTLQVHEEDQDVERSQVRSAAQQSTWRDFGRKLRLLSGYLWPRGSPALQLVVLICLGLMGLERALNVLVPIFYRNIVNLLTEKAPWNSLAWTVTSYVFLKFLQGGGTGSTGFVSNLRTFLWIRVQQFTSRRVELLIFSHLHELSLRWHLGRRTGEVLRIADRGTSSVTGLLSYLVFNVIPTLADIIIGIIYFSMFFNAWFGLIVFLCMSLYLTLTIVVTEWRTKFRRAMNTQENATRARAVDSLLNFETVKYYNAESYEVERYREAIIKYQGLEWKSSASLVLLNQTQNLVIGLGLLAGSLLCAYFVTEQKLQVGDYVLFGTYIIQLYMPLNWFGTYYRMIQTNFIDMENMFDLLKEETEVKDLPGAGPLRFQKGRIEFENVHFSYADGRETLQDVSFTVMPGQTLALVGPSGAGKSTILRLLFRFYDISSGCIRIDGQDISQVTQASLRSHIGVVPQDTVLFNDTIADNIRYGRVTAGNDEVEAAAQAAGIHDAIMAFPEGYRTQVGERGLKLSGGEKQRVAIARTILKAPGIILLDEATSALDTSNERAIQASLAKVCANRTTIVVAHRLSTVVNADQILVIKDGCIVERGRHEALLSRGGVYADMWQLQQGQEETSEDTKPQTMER
Experiment [16] is described as follows: AML differentiation inducers, ER-HoxA9 marrow cells – cell-based, GFP/MAC1 double positive, flow cytometry, validation set, primary screen (AID 588685).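 Further: compound exposure lasts four days before antibody staining and flow analysis; 0% = DMSO wells and 100% = 5 µM fulvestrant positive control.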 Conditions: stronger effect = higher value, normalized: vehicle 0, fulvestrant 100.

Chain of Beta-adrenergic receptor kinase 1 (Homo sapiens) (P25098 whole entry, looked up): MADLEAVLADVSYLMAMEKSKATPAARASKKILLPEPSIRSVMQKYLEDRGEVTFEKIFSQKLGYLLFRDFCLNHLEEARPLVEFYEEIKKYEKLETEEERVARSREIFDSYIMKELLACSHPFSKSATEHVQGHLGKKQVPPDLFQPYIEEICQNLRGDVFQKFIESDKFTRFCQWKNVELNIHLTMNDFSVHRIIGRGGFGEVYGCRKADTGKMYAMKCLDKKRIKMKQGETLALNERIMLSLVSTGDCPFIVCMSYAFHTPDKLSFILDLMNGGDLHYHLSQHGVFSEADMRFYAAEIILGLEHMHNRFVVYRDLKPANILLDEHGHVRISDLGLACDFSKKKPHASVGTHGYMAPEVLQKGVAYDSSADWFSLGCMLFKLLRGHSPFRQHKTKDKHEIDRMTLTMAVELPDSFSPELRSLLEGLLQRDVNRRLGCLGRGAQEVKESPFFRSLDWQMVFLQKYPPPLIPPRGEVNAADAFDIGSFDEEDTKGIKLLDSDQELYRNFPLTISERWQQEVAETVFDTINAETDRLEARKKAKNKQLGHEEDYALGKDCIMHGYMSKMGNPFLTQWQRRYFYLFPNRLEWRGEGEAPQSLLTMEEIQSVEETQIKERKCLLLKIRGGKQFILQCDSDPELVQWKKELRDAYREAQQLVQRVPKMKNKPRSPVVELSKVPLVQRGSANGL

For the compound `CN(C)c1ccc(Nc2c3c4c(cccc4n(C)c2=O)C(=O)c2ccccc2-3)cc1`, the percent of DMSO control GFP in [1] was 99.3% (inactive). The GFP response vs DMSO is 108% (inactive) in [2] and 126% (inactive) in experiment [4]. For the same compound, the percent response of DMSO control in [3] is 111% (inactive). Besides, the GFP response, % of DMSO in [5] is 108% (inactive). Besides, the double positive events in experiment [6] was 60.5%. Also, in experiment [6], the vesicle binding response is 195% (inactive). Further, the results for the inhibition in [7], in [11] and in [15] were -0.27% (inactive), 16.7% (inactive) and 3% (inactive), respectively. The superoxide response (% of plate) in experiment [8] is 71% (inactive). Besides, the aptamer binding inhibition in [9] was 0% (inactive). In addition, the values for the response in experiment [10] and in [12] were -25.2% (inactive) and -0.9% (inactive), respectively. In addition, the binding (% of control) in experiment [13] is 93.8% (inactive). In addition, the efflux inhibition (fraction of control) in [14] is -0.17 (inactive). In experiment [16], the differentiation response was -9.91% (inactive).

With `c1ccc(Nc2cccc3c(Nc4ccccc4)cccc23)cc1`, the percent of DMSO control GFP in experiment [1] is 104% (inactive). The GFP response vs DMSO in experiment [2] is 107% (inactive); in experiment [4], 88.7% (inactive). The percent response of DMSO control in experiment [3] is 105% (inactive). The GFP response, % of DMSO in experiment [5] was 97.8% (inactive). The compound also registered a double positive events in [6] of 62%. Moreover, the vesicle binding response in experiment [6] was 284% (inactive). For the same compound, the inhibition was -28.5% (inactive) in [7], 21.9% (inactive) in experiment [11] and -26% (inactive) in experiment [15]. Also, in experiment [8], the superoxide response (% of plate) was 98.3% (inactive). Also, in [9], the aptamer binding inhibition was 1% (inactive). For the same compound, the response was 6.03% (inactive) in [10] and 0.51% (inactive) in [12]. Also, the binding (% of control) in experiment [13] is 91.6% (inactive). Moreover, the efflux inhibition (fraction of control) in [14] was 0.18 (inactive). Moreover, the differentiation response in experiment [16] is 14.9% (inactive).

As for `COc1ccc(CCN(C)CCCC(C#N)(c2cc(OC)c(OC)c(OC)c2)C(C)C)cc1OC` (stereo not given), in experiment [1], the percent of DMSO control GFP is 100% (inactive). Further, the values for the GFP response vs DMSO in experiment [2] and in [4] were 99.3% (inactive) and 82.8% (inactive), respectively. Also, the percent response of DMSO control in experiment [3] is 111% (inactive). Besides, the GFP response, % of DMSO in [5] was 98.6% (inactive). This compound also had a double positive events in [6] of 57.7%. Further, the vesicle binding response in experiment [6] was 239% (inactive). In addition, the values for the inhibition in experiment [7], in experiment [11] and in experiment [15] were 11% (inactive), -7.98% (inactive) and 9% (inactive), respectively. Also, the superoxide response (% of plate) in [8] is 86% (inactive). Moreover, the aptamer binding inhibition in [9] is 1% (inactive). Further, the figures for the response in experiment [10] and in experiment [12] were -12.7% (inactive) and 0.22% (inactive), respectively. Further, the binding (% of control) in experiment [13] was 99.8% (inactive). The efflux inhibition (fraction of control) in experiment [14] was -0.01 (inactive). Besides, the differentiation response in experiment [16] is 3.18% (inactive).

On to `CCCCOC(=O)c1ccc(N)cc1`, for which the percent of DMSO control GFP in experiment [1] is 101% (inactive). The GFP response vs DMSO in [2] was 104% (inactive); in experiment [4], 93.7% (inactive). Moreover, in [3], the percent response of DMSO control was 110% (inactive). Moreover, the GFP response, % of DMSO in experiment [5] was 105% (inactive). Besides, in experiment [6], the double positive events came out at 59.9%. Besides, in [6], the vesicle binding response was 183% (inactive). Also, the values for the inhibition in experiment [7], in experiment [11] and in experiment [15] were -15.8% (inactive), 53.1% (inactive) and -2% (inactive), respectively. Besides, the superoxide response (% of plate) in experiment [8] is 91.1% (inactive). The aptamer binding inhibition in experiment [9] is -3% (inactive). The response was -7.71% (inactive) in experiment [10] and -4.52% (inactive) in [12]. Moreover, in [13], the binding (% of control) is 99.4% (inactive). The efflux inhibition (fraction of control) in experiment [14] was -0.03 (inactive). Besides, the differentiation response in experiment [16] was -7.5% (inactive).

As to `CC(=O)N1CCN(c2ccc(NC(=O)/C=C/c3ccccc3)cc2)CC1`, the percent of DMSO control GFP in experiment [1] is 103% (inactive). For the same compound, the GFP response vs DMSO in [2] is 98.7% (inactive); in [4] it was 100% (inactive). In addition, the percent response of DMSO control in [3] was 105% (inactive). Moreover, in [5], the GFP response, % of DMSO was 108% (inactive). Also, the double positive events in experiment [6] amounted to 63.1%. Besides, the vesicle binding response in [6] was 168% (inactive). Also, the inhibition is 2.93% (inactive) in [7], -6.59% (inactive) in [11] and -1% (inactive) in experiment [15]. In experiment [8], the superoxide response (% of plate) was 76% (inactive). Also, the aptamer binding inhibition in experiment [9] was -3% (inactive). For the same compound, the response is 3.43% (inactive) in experiment [10] and 3.19% (inactive) in [12]. Moreover, the binding (% of control) in experiment [13] was 107% (inactive). Also, the efflux inhibition (fraction of control) in experiment [14] is 0.39 (inactive). Further, in [16], the differentiation response is -11.9% (inactive).
